Measurements from PubChem BioAssay (NCI).
This is part of a sample that, as a whole, favours compounds with a hit. Of some 79,000 tested, about 15% had one in any assay. Unmarked numbers belong to inactive results. The source made the active and inactive calls. Cut-off read from the data, not from the text of the source: active = growth inhibition above about 70%; inactive = the rest.

Experiment: NCI Yeast Anticancer Drug Screen. Data for the rad50 strain (AID 155);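 note: 0% = growth of vehicle-only cultures of the same strain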
Details: S. cerevisiae rad50 strain growth inhibition; at 50.0 µM; stronger effect = higher value
Method in brief: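 Growth of the mutant yeast was measured after compound exposure and referenced to vehicle-treated cultures.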

Structure (SMILES) | growth inhibition [%]
CN1C(=O)CC2(C)c3cc(O)ccc3N(C)C12 (configuration not stated) | 53.6
CN1NC(c2ccccc2)=NN=C1c1ccccc1 | -8.5
Cc1ccc(C2(O)c3ccccc3N=NN2C)cc1 (configuration not stated) | 2.6
Nc1ncnc(N)c1NC(=O)c1ccccc1 | -16.4
S=C(/C=C1\SC(=Nc2ccccc2)C(=Nc2ccccc2)N1c1ccccc1)Nc1ccccc1 | 1.25
CNc1ccccc1C(=O)N/N=C/c1cccc([N+](=O)[O-])c1 | -0.9
CCCCCCCCSc1nc(Nc2cc(C(C)(C)C)c(O)c(C(C)(C)C)c2)nc(SCCCCCCCC)n1 | 41.6
Nc1cc(=O)c2n[nH]nc2[nH]1 | -29.9
CCCCCCCCCCCCCCCCCC[N+](C)(C)Cc1c(Cl)c(Cl)c(Cl)c(Cl)c1Cl | 10.8
CCNC(=O)NCC | -16.4
COc1ccccc1C(=O)C(CN(C)C)CN(C)C | -2.5
O=C1C=C(N2CCCC2)CC1 | 18.2
COC(=O)C1C(C(=O)OC)C(C(=O)OC)C1C(=O)OC (configuration not stated) | 1.6
O=C(SCCN1CCCC1)C(O)(c1ccccc1)C1CCCC1 (configuration not stated) | 14.8
CC(=O)C1=CCC2[C@H]3CC=C4C[C@H](O)CC[C@@]4(C)C3CC[C@@]12C (some centres not stated) | 21.2
O=C(c1ccccc1)c1ccccc1NCC(O)COc1cccc2ccccc12 (configuration not stated) | -7.5
O=C(CCN1CCC2CCC(C2)C1)c1ccc(Cl)cc1 (configuration not stated) | 17.3
O=C(O)c1cc(O)c(C(=O)O)cc1O | -3.2
CCOC(=O)c1[nH]n(-c2ccccc2)c(=O)c1C=NC(=S)c1cccnc1 | -12.3
CCCCSc1nc(NCC)nc(NCC)n1 | 63.6
CC(C)C(NC(=O)C1CCCN1)P(=O)(O)O (configuration not stated) | 10.1
COc1cc(OC)c2c(c1)OC(c1ccccc1)CC2=O (configuration not stated) | -3.3
CCC(CC)(CO)CO | 8.75

Experiment: NCI Yeast Anticancer Drug Screen. Data for the mec2-1 strain (AID 157)
Details: S. cerevisiae mec2-1 strain, at 50.0 µM, stronger effect = higher value
Method in brief: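 Cells of the genetically defined mec2-1 yeast strain are incubated with test compound. Inhibition of growth is calculated against vehicle-treated controls.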

Structure (SMILES) | growth inhibition
CCOC(=O)C(CC)(C(=O)OCC)C(C)CC (configuration not stated) | -1.65%
Cc1ccc(S(=O)(=O)C(CCC(=O)c2ccccc2)(CCC(=O)c2ccccc2)[N+](=O)[O-])cc1 | -9.45%
CCC[CH2][Sn]([CH2]CCC)([O]C(=O)c1cccc(F)c1F)[O][Sn]([CH2]CCC)([CH2]CCC)[O]C(=O)c1cccc(F)c1F | 91.5% (active)
O=C1c2ccccc2C2(O)NC(=S)N(c3ccccc3)C12O (configuration not stated) | -20.8%
NC(C(=O)O)C(F)(F)C(=O)O (configuration not stated) | -18.7%
CC1=C(C)Cc2c(-c3ccccc3)oc(-c3ccccc3)c2C1 | -12.4%
O=C(O)c1ccc2c([N+](=O)[O-])cccc2n1 | 19.2%
O=[N+]([O-])c1ccc(Oc2cccc3ccccc23)c([N+](=O)[O-])c1 | 8.55%
CCOc1ncnc2ccc(Cl)cc12 | -3.7%
CN(C)c1nc(NN)c2c(-c3ccccc3)c(-c3ccccc3)oc2n1 | 3.9%
CCOC(=O)NCc1cccc2ccccc12 | -2.7%
NNC(=O)c1cccc(C(=O)NN)n1 | 4.9%
Cc1cccc(N=NC2Sc3nc4ccccc4n3C2=O)c1 (configuration not stated) | -19.4%
O=C(/C=C/c1ccc(O)c(O)c1)c1ccc(O)cc1O | -27.9%
CCCCCCCCCCCCCC(=O)Oc1ccc([N+](=O)[O-])cc1 | 0.05%
COc1ccc(-c2nnc(-c3ccc(OC)cc3)nn2)cc1 | 15.7%
[O-][n+]1c2ccc(Cl)cc2nc2ccc(Cl)cc21 | -10.9%
CN1C(=O)CC2(C)c3cc(O)ccc3N(C)C12 (configuration not stated) | 30.1%
CN1NC(c2ccccc2)=NN=C1c1ccccc1 | 21.9%
Cc1ccc(C2(O)c3ccccc3N=NN2C)cc1 (configuration not stated) | 0.5%
Nc1ncnc(N)c1NC(=O)c1ccccc1 | -19.6%
S=C(/C=C1\SC(=Nc2ccccc2)C(=Nc2ccccc2)N1c1ccccc1)Nc1ccccc1 | -9%
CNc1ccccc1C(=O)N/N=C/c1cccc([N+](=O)[O-])c1 | 1.05%
CCCCCCCCSc1nc(Nc2cc(C(C)(C)C)c(O)c(C(C)(C)C)c2)nc(SCCCCCCCC)n1 | 1.95%
